In PubChem BioAssay (NCATS):
Where “and” joins values, the source holds several entries; their conditions need not be identical. Equal values may be shown once. Results filed as inconclusive are left out. Calls of active or inactive are those of the source. Unless noted, the call rests on the fitted dose curve; in most records, active means well fitted curve in the direction sought with a large enough effect; inconclusive means small, poorly fitted or top-dose-only effect, or another doubt; inactive means no such curve, though single readings can be large; an effect the other way counts as inactive or inconclusive.

Experiments:
[1] = target: Lysosomal acid glucosylceramidase (Homo sapiens) (UniProt P04062); assay: Glucocerebrosidase-p2 (AID 348; in the data active means potency below about 10 µM; further: potency means the concentration at half of the fitted maximal effect); conditions: purified GBA, blue fluorogenic substrate, 40 min
Chain of Lysosomal acid glucosylceramidase (Homo sapiens) (P04062 whole entry, looked up): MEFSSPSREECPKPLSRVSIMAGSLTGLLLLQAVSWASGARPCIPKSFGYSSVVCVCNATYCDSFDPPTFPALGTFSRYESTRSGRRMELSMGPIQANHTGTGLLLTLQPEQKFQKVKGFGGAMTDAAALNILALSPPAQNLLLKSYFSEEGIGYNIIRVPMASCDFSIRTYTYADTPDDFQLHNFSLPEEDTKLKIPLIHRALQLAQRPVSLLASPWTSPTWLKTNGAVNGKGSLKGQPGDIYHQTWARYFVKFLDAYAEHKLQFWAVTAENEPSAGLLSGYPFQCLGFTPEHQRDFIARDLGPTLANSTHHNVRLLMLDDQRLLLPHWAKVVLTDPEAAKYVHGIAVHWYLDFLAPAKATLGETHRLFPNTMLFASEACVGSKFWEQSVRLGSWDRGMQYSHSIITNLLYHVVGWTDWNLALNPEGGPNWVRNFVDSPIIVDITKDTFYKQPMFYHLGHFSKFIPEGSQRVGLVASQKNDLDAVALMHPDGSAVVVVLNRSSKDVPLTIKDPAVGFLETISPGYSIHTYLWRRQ
Method in brief: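 Normal human glucocerebrosidase (0.2 nM) with blue fluorogenic substrate (80 uM final) in citrate/phosphate pH 5.9 with 10mM sodium taurocholate, 0.01% tween-20; 40 min RT, NaOH/glycine stop; fluorescence Ex 365/Em 440; AC50 from a titration from 0.6 nM upwards.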

[2] = AP1 Signaling Pathway (AID 357; active means well fitted curve in either direction with a large enough effect, not every such curve was filed as active;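 further: ME-180 reporter cells stimulated with EGF at its EC50 level; on the % scale 0 is the no-effect control and ±100 the full control effect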); conditions: ME-180 AP-1-bla reporter, EGF-induced, beta-lactamase ratio, 5 h
Method in brief: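 AP-1-bla ME-180 cells, Opti-MEM + 0.5% dialyzed FBS, plated overnight 37 °C. Cpd titration + EC50 EGF, 5 h 37 °C. CCF4 2.5 h RT; ex 405, em 460/530 ratio → %activity, AC50.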

[3] = NFAT Signaling Pathway (AID 444; active means well fitted curve in either direction with a large enough effect, not every such curve was filed as active;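 further: carbachol stimulus at about its EC50 of 1 µM final; on the % scale 0 is the no-effect control and ±100 the full control effect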); conditions: Jurkat NFAT-bla M1, carbachol, beta-lactamase ratio, 5 h
Method in brief: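 Read-out: CCF4 FRET ratio (460 nm/530 nm) after 1 h RT dye loading, used for %activity and AC50 from titration series. Cells: Jurkat NFAT-β-lactamase/M1 line, treated with compound plus 1 uM carbachol for 5 h, 37 °C.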

[4] = Stat Signaling Pathway (AID 446; active means well fitted curve in either direction with a large enough effect, not every such curve was filed as active;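 further: ME-180 cervical cancer cells given 40 pM IL-6 alongside compound; SIE-controlled beta-lactamase reporter measured as 460/530 nm FRET emission ratio; on the % scale 0 is the no-effect control and ±100 the full control effect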); conditions: ME-180 (cervical carcinoma) SIE beta-lactamase reporter, IL-6 stimulated, 5 h
Method in brief: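 FRET read-out (405 nm excitation, 460/530 nm emission) of a beta-lactamase reporter under a STAT-inducible element in ME-180 cervical carcinoma cells. Cells with compound receive 40 pM IL-6 for 5 h. Values are normalised to AC90 stimulation and AC90 JAK-inhibitor controls.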

[5] = target: Glucocorticoid receptor (Homo sapiens) (UniProt P04150); assay: GR-GFP Redistribution (AID 450;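 active means compounds whose dose series gives a full or clear partial fitted curve of increased nuclear translocation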; further: potency means the concentration at half of the fitted maximal effect); conditions: U2OS GR-GFP nuclear translocation, laser cytometry, 2 h
Chain of Glucocorticoid receptor (Homo sapiens) (P04150 whole entry, looked up, the tested form may be a part): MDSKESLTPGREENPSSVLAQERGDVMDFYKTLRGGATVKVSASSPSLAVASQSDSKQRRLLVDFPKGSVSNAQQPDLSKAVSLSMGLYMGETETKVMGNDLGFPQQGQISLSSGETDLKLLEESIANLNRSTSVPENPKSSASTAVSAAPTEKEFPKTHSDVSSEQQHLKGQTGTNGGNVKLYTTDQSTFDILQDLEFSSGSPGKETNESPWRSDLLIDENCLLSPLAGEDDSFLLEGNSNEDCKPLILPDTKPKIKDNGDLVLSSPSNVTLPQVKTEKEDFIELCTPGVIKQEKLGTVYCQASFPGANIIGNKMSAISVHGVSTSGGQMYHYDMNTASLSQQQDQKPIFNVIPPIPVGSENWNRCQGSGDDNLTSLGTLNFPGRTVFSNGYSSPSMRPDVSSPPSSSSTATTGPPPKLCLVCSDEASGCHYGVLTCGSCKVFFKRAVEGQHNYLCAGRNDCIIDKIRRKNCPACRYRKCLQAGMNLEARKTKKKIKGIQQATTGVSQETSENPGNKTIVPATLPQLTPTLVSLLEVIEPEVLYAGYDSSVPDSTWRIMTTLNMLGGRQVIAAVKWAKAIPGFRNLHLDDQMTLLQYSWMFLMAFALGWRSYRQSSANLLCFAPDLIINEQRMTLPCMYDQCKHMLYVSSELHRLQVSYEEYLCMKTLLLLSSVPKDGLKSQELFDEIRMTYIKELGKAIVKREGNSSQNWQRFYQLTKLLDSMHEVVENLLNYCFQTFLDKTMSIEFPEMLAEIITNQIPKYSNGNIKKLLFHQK

[6] = target: Glucocorticoid receptor (Homo sapiens) (UniProt P04150); assay: GR-EFC Redistribution (AID 451; calls by dose curve; further: potency means the concentration at half of the fitted maximal effect); conditions: CHO-K1 GR-EFC translocation, beta-gal luminescence, 2 h
Method in brief: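 Translocation of GR-ED fusion to nuclear EA restores b-gal, read by luminescence after 1 h room-temperature detection. Engineered CHO-K1 biosensor cells, 1,000/well, exposed 2 h at 37 C to titrations up to 46 uM final.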

[7] = target: Mitogen-activated protein kinase 10 (Mus musculus) (UniProt Q61831); assay: JNK3 AlphaScreen Assay (AID 530; active means well fitted curve in either direction with a large enough effect, not every such curve was filed as active;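 further: kinase came from lysate of stimulated human HepG2 cells; signal reports phosphorylation of biotinylated GST-cJun 1-79 at Ser73 with 10 µM ATP; on the % scale 0 is the no-effect control and ±100 the full control effect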)
Method in brief: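 qHTS titrations with 15 min compound pre-incubation before adding ATP (10 uM final). Read-out: AlphaScreen of Ser73-phosphorylated biotin-GST-cJun using HepG2 lysate JNK3 activated by IL-1β and TNFα.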

[8] = target: 3',5'-cyclic-AMP phosphodiesterase 4B (Homo sapiens) (UniProt Q07343); assay: qHTS Assay for Inhibitors of PDE-IV (AID 607; active means well fitted activation curve with a large enough effect in the main read-out, with a control signal flat, not every such curve was filed as active; further: % of control where 0% means no effect)
Chain of 3',5'-cyclic-AMP phosphodiesterase 4B (Homo sapiens) (Q07343 whole entry, looked up): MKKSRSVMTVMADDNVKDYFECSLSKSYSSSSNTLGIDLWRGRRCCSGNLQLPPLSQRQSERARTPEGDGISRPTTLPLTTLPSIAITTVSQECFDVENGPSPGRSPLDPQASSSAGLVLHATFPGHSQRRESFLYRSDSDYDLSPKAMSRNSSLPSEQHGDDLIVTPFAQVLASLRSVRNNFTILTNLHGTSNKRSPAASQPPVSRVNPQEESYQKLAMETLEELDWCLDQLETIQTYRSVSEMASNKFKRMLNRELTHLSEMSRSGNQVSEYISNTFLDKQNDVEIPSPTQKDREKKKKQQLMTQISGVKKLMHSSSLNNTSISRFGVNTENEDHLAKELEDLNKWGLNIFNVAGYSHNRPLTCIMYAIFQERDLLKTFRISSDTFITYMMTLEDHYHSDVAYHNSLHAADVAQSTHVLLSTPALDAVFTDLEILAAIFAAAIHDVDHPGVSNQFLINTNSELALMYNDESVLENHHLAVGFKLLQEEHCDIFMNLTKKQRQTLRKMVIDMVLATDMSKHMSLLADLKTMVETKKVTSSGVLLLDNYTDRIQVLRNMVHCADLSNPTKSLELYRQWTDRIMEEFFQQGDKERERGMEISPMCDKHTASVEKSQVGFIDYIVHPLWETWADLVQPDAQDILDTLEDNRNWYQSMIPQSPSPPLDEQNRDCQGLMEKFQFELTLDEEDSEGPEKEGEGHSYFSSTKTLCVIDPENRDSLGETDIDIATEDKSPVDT
Method in brief: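 Cell-based read-out of cAMP via a modified cyclic nucleotide-gated channel and membrane potential dye (535/590 nm) in HEK293 cells expressing PDE4 endogenously. Compounds tested up to 22.9 uM final; 100 uM RO 20-1724 reference.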

[9] = qHTS Assay for Identification of Small Molecule Antagonists for NFkB Signaling Pathway (AID 895; active means well fitted inhibition curve with a large enough effect in the signal ratio, with a control signal flat, not every such curve was filed as active; the % refers to the signal ratio; further: on the % scale 0 is the no-effect control and ±100 the full control effect)
Method in brief: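 Beta-lactamase reporter read-out (460 and 530 nm emission ratio, 405 nm excitation, 2 hrs substrate loading RT) after 5 hr stimulation with 10 pM TNF alpha in compound-treated NFkB-bla ME-180 cells in low-serum medium.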

[10] = qHTS Assay for Identification of Small Molecule Agonists for Thrombopoietin (TPO) Signaling Pathway (AID 917); further: on the % scale 0 is the no-effect control and ±100 the full control effect
Method in brief: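 Luciferase reporter (Glycoprotein IIb promoter) in IL-3-deprived Ba/F3 cells carrying human TPO receptor; compounds co-added with 26 pM TPO, incubated 24 h, 37 C. Steadylite luminescence measured after 10 min.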

[11] = target: Pyruvate kinase PKM (Homo sapiens) (UniProt P14618); assay: qHTS Assay for Activators of Human Muscle Pyruvate Kinase (AID 954; active means well fitted curve in the direction sought with a large enough effect, not every such curve was filed as active;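 further: 0% = uninhibited enzyme and -100% = no enzyme or full thiadiazolimine inhibition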)
Chain of Pyruvate kinase PKM (Homo sapiens) (P14618 whole entry, looked up): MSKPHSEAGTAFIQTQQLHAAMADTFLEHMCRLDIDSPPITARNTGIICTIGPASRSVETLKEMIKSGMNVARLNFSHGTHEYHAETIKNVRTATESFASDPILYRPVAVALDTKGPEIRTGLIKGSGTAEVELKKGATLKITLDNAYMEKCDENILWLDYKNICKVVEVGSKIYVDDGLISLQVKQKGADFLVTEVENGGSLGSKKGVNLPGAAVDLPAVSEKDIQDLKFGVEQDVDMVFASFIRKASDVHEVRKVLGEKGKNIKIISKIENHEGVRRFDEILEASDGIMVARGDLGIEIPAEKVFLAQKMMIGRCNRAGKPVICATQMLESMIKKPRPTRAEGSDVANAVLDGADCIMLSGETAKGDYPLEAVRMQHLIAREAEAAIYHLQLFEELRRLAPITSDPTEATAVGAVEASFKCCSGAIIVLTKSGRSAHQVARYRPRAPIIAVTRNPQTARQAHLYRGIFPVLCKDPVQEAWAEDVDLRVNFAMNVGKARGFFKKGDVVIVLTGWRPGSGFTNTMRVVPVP
Method in brief: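 ATP production by PKM2 detected via luciferase luminescence after 1 h room-temperature reaction (0.1 nM enzyme, PEP at Km 0.5 mM, ADP 0.1 mM, pH 7.2 imidazole buffer). Inhibition scaled to no-enzyme control; activation referenced to 0.3 nM enzyme wells.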

[12] = target: Alpha-galactosidase A (Homo sapiens) (UniProt P06280); assay: Counterscreen for Glucocerebrosidase Inhibitors: qHTS Assay for Human alpha-Galactosidase at pH 4.5 (AID 992); further: 0% is about no effect
Chain of Alpha-galactosidase A (Homo sapiens) (P06280 whole entry, looked up): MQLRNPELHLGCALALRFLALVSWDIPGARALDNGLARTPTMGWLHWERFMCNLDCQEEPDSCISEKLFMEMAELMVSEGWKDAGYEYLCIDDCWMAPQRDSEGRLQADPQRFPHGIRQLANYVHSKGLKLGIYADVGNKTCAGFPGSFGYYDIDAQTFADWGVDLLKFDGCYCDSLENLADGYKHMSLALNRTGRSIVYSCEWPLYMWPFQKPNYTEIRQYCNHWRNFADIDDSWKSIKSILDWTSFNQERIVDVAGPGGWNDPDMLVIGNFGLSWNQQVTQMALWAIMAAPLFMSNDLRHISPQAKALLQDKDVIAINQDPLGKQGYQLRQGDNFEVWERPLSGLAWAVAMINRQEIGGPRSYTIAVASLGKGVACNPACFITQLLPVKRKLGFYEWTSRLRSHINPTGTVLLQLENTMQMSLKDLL
Method in brief: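 Fluorogenic 1536-well qHTS at pH 4.5 (citrate, Tween-20): 2 nM enzyme, 80 uM 4-MU-alpha-galactoside, 20 min room temperature, NaOH/glycine stop. Titration 0.7 nM to 77 uM, data normalized to no-enzyme and full-activity controls, Hill-fitted AC50.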

[13] = target: alpha-glucosidase (Oryza sativa, rice) (UniProt Q653V4); assay: Counterscreen for Glucocerebrosidase Inhibitors: qHTS Assay for Rice alpha-Glucosidase at pH 5.0 (AID 997);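 further: 0% = full activity with enzyme and -100% = basal without enzyme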
Method in brief: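 Endpoint fluorogenic assay at pH 5.0: compounds (0.7 nM to 77 uM) titrated against 4 nM rice enzyme and 400 uM 4-MU-alpha-glucoside for 20 min at room temperature; NaOH/glycine stop, read ex 365/em 440 nm, Hill-fitted AC50.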

[14] = target: Ubiquitin carboxyl-terminal hydrolase 1 (Homo sapiens) (UniProt O94782); assay: Inhibitors of USP1/UAF1: Pilot qHTS (AID 504865);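 further: rhodamine fluorescence freed from ubiquitin-rhodamine substrate followed over time; top concentration of the series differs between compounds; on the % scale 0 is the no-effect control and ±100 the full control effect; nearly all actives have a fitted effect of over 35% in size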
Chain of Ubiquitin carboxyl-terminal hydrolase 1 (Homo sapiens) (O94782 whole entry, looked up): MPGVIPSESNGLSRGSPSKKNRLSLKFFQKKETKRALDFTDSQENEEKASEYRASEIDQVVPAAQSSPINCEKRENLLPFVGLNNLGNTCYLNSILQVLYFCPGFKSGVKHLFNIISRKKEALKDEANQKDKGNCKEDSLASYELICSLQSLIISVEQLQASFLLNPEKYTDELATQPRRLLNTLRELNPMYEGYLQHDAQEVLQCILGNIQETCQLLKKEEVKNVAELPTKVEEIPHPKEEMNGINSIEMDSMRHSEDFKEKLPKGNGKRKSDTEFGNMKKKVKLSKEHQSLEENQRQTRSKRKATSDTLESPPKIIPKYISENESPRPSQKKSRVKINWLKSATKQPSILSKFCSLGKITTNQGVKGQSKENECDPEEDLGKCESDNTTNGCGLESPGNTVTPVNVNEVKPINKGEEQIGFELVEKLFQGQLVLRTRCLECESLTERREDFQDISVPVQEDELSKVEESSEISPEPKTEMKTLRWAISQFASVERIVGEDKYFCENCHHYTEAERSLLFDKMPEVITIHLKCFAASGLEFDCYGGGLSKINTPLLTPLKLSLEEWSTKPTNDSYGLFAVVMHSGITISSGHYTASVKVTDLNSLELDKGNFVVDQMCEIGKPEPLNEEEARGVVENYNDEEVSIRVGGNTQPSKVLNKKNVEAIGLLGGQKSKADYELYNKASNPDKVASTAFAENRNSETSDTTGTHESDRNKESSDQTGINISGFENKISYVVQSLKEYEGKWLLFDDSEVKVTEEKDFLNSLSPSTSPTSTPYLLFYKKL
Method in brief: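 Deubiquitinase activity followed as kinetic rhodamine fluorescence release from 150 nM Ub-Rho. 1 nM USP1/UAF1 with compound, after 15 min room-temperature preincubation, in HEPES pH 7.8 buffer containing TCEP, EDTA, BSA and Tween-20.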

[15] = target: Luciferin 4-monooxygenase (Photinus pyralis) (UniProt P08659); assay: Biochemical firefly luciferase enzyme assay for NPC (AID 624030);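 further: purified P. pyralis luciferase at 10 nM with luciferin and ATP substrate; 0% = DMSO and -100% = full luciferase inhibition by PTC124 control; nearly all actives have a fitted effect of over 70% in size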
Chain of Luciferin 4-monooxygenase (Photinus pyralis) (P08659 whole entry, looked up): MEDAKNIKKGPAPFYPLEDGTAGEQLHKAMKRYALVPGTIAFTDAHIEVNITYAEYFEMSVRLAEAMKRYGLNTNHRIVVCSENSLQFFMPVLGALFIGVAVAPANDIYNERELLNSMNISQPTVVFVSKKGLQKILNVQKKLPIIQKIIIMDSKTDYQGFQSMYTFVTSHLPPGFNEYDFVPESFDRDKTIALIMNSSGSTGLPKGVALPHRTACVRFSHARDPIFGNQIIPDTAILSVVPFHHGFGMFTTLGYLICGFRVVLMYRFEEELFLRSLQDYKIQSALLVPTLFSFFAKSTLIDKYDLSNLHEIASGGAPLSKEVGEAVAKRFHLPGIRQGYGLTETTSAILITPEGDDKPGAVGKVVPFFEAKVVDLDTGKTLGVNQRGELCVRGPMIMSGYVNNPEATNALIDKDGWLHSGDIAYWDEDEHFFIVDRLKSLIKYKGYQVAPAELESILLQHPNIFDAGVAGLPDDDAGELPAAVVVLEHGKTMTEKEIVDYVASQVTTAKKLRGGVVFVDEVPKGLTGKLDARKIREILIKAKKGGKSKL
Method in brief: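 Direct inhibition of firefly luciferase enzyme (10 nM final, 50 mM Tris Acetate) assessed by luminescence within 5 minutes. Percent activity scaled between DMSO and PTC124 positive control, with concentration-effect curves classified by fit quality and response.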

[16] = S16 Schwann cell viability assay (CellTiter-Glo assay) (AID 624031);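 further: native untransfected S16 rat Schwann cells; plate controls were DMSO-treated cells for no effect and cell-free wells for full effect; nearly all actives have a fitted effect of over 70% in size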
Method in brief: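 Counter-screen for cytotoxicity: parental S16 rat Schwann cells lacking the PMP22 reporters, treated 24 h with compound, viability from cellular ATP by CellTiter-Glo luminescence, normalized to DMSO (0%) and no-cell wells.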

[17] = S16 Schwann cell PMP22 intronic element firefly luciferase assay (AID 624032);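 further: plate controls were DMSO for no effect and PTC124 positive control mean for full effect; nearly all actives have a fitted effect of over 30% in size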
Method in brief: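 Luciferase reporter of PMP22 intronic-element expression in stably transfected S16 rat Schwann cells, read by ONE-Glo luminescence after 24 h compound exposure at 37 C. Activity scaled between DMSO (0%) and positive-control PTC124; concentration-effect curves quality-classified.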

[18] = qHTS profiling for inhibitors of Plasmodium falciparum proliferation (AID 504749);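 further: 0% = DMSO vehicle and full inhibition = artemisinin control; nearly all actives have a fitted effect of over 60% in size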; conditions: P. falciparum in erythrocytes, SYBR Green DNA, 72 h, at 28.7 µM (top of the series)
Method in brief: (§1)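 SYBR Green fluorescence of parasite DNA, read after lysis and overnight dark incubation, measured growth over 72 h in erythrocyte culture at 0.3% parasitemia and 2.5% hematocrit. Data normalised to DMSO and 0.29 uM artemisinin, with plate-drift correction.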

[19] = system: 3D7; assay: as above; conditions: P. falciparum in erythrocytes, SYBR Green DNA, 72 h; series mostly up to 28.7 µM
Method in brief: as §1

[20] = system: 7G8; assay: as above; conditions: P. falciparum in erythrocytes, SYBR Green DNA, 72 h; series mostly up to 28.7 µM
Method in brief: as §1

[21] = system: AA1029; assay: as above; conditions: P. falciparum in erythrocytes, SYBR Green DNA, 72 h; series mostly up to 28.7 µM
Method in brief: as §1

[22] = system: AS120; assay: as above; conditions: P. falciparum in erythrocytes, SYBR Green DNA, 72 h; series mostly up to 28.7 µM
Method in brief: as §1

[23] = system: ATS189; assay: as above; conditions: P. falciparum in erythrocytes, SYBR Green DNA, 72 h; series mostly up to 28.7 µM
Method in brief: as §1

[24] = system: ATS95; assay: as above; conditions: P. falciparum in erythrocytes, SYBR Green DNA, 72 h; series mostly up to 28.7 µM
Method in brief: as §1

[25] = system: C2A; assay: as above; conditions: P. falciparum in erythrocytes, SYBR Green DNA, 72 h; series mostly up to 28.7 µM
Method in brief: as §1

[26] = system: CP185; assay: as above; conditions: P. falciparum in erythrocytes, SYBR Green DNA, 72 h; series mostly up to 28.7 µM
Method in brief: as §1

[27] = system: CP191; assay: as above; conditions: P. falciparum in erythrocytes, SYBR Green DNA, 72 h; series mostly up to 28.7 µM
Method in brief: as §1

[28] = system: CP192; assay: as above; conditions: P. falciparum in erythrocytes, SYBR Green DNA, 72 h; series mostly up to 28.7 µM
Method in brief: as §1

[29] = system: CP194; assay: as above; conditions: P. falciparum in erythrocytes, SYBR Green DNA, 72 h; series mostly up to 28.7 µM
Method in brief: as §1

[30] = system: CP201; assay: as above; conditions: P. falciparum in erythrocytes, SYBR Green DNA, 72 h; series mostly up to 28.7 µM
Method in brief: as §1

[31] = system: CP203; assay: as above; conditions: P. falciparum in erythrocytes, SYBR Green DNA, 72 h; series mostly up to 28.7 µM
Method in brief: as §1

[32] = system: CP211; assay: as above; conditions: P. falciparum in erythrocytes, SYBR Green DNA, 72 h; series mostly up to 28.7 µM
Method in brief: as §1

[33] = system: CP215; assay: as above; conditions: P. falciparum in erythrocytes, SYBR Green DNA, 72 h; series mostly up to 28.7 µM
Method in brief: as §1

[34] = system: CP217; assay: as above; conditions: P. falciparum in erythrocytes, SYBR Green DNA, 72 h; series mostly up to 28.7 µM
Method in brief: as §1

[35] = system: CP237; assay: as above; conditions: P. falciparum in erythrocytes, SYBR Green DNA, 72 h; series mostly up to 28.7 µM
Method in brief: as §1

[36] = system: CP238; assay: as above; conditions: P. falciparum in erythrocytes, SYBR Green DNA, 72 h; series mostly up to 28.7 µM
Method in brief: as §1

Cc1cn([C@H]2C[C@H](N=[N+]=[N-])[C@H](CO)O2)c(=O)[nH]c1=O
inactive: Potency [1] > 11.4 µM | activity change, negative = inhibition ([2]; at 7.69 µM (top of the series)) 11.1% | activity change, negative = inhibition ([2]; at 38 µM (top of the series)) 1.21% | activity change, negative = inhibition ([3]; at 7.69 µM (top of the series)) 5.39% | activity change, negative = inhibition ([3]; at 38 µM (top of the series)) -4.43% | activity, negative = inhibition ([4]; at 7.69 µM (top of the series)) -1.74% | activity, negative = inhibition ([4]; at 38 µM (top of the series)) 22.1% | Potency [5] > 46 µM | Potency [6] > 46 µM and > 9.22 µM | Potency [7] | Potency [8] | Potency [9] | outcome [10] | outcome [11] | outcome [12] | Potency [13] | Potency [14] | outcome [15] | Potency [16] | Potency [17] | activity, negative = inhibition ([18]; parasite line A) 7.02% | activity, negative = inhibition ([18]; parasite line B) 2.08% | Potency [19] | Potency [20] | Potency [21] | Potency [22] | Potency [23] | Potency [24] | Potency [25] | Potency [26] | Potency [27] | Potency [28] | Potency [29] | Potency [30] | Potency [31] | Potency [32] | Potency [33] | Potency [34] | Potency [35] | Potency [36]
